Results filed as inconclusive are left out. The source made the active and inactive calls. Calls come from the whole dose curve; as a rule, active = well fitted curve in either direction with a large enough effect (not every such curve was filed as active); inconclusive = small, poorly fitted or top-dose-only effect, or another doubt; inactive = flat fitted curve, though single readings scatter.
Assay: Stat Signaling Pathway (AID 446)
Details: ME-180 (cervical carcinoma) SIE beta-lactamase reporter, IL-6 stimulated, 5 h; at 17.2 µM (top of the series) unless noted
Procedure: NCGC Assay Overview: The IL-6/STAT signaling pathway was assayed in ME-180 cervical carcinoma cells by a beta-lactamase reporter gene controlled by a STAT Inducible Element (SIE). This reporter is induced by IL-6 at 40 pM AC50 and inhibited by the pan JAK inhibitor, 2-(1,1-Dimethylethyl)-9-fluoro-3,6-dihydro-7H-benz[h]-imidaz[4,5-f]isoquinolin-7-one, at approximately 10 nM AC50. Plated cells were incubated overnight and on the following day, stimulated with 40 pM IL-6 for 5 hrs. The assay was screened at the AC50 of IL-6 activation to identify both inhibitors and activators of IL-6/STAT signaling.
NCGC Assay Protocol Summary: Cells were trypsinized, washed in assay medium (AM, OPTI MEM with 0.5% fetal bovine serum, 0.1 mM nonessential amino acids, 1 mM sodium pyruvate, 10mM HEPES pH 7.3, 100U/ml penicillin, and 100 ug/ml streptomycin) and suspended at 6 x 10e5/ml in AM. Approximately […] cells in 5 uL/well was dispensed into 1536 well plates and the cells were incubated overnight at 37 C. 23 nL of compound were delivered by a pin tool and 1 uL of IL-6 (40 pM final concentration in AM) was added. After centrifugation at 1000 rpm for less than a minute, plates were incubated at 37C for 5 hrs. One uL of detector mix (LiveBLAzerTM, Invitrogen) was added, the plates incubated at room temperature for 2.5 hrs, and fluorescence intensity at 460 and 530 nm emission was measured at 405 nm excitation by an Envision (Perkin Elmer) or Safire II (Tecan). Data were normalized by GeneData to the controls for AC90 stimulation (300 pM IL-6) and to AC90 inhibition (125 nM Jak inhibitor, 40 pM IL-6 in AM).
% is set by controls: 0 for no effect and ±100 for the full control effect.

activity, negative = inhibition, inactive:
O=S(=O)(c1ccccc1)N1CCC(N2CCN(c3ccccc3)CC2)CC1 5.78%, CCOC(=O)C1/C(=N\O)CC(C)(O)C(C(=O)OCC)C1c1ccc(OC)c(OC)c1 (stereo not given) 0.164%, CCC(C)Nc1nc(OC)nc(N(C)C#N)n1 (stereo not given) -0.957%, CCCCc1ccc(NC(=O)CSC2=C(C#N)C(c3ccco3)C3=C(CCCC3=O)N2)cc1 (stereo not given) -23.6%, CCCCNC(=O)C(C#N)c1nc2ccccc2nc1N1CCN(c2ccccc2F)CC1 (stereo not given) 0.859%, CC(C)(C)c1ccc(O)c(N)c1 8.3%, C=CCOC(=O)C(C#N)c1nc2ccccc2nc1N1CCN(c2ccccc2OCC)CC1 (stereo not given) 2.33%, CN(C)CCCN1C(=O)C(=O)/C(=C(/O)c2ccccc2)C1c1ccccn1 (stereo not given) 4.69%, N#CCc1nc2c3c4c(sc3ncn2n1)CCCC4 5.72%, COc1ccccc1C(CC(=O)Nc1nccs1)c1ccco1 (stereo not given) -11.3%, COc1cccc(C2/C(=C(/O)c3ccc(C)cc3)C(=O)C(=O)N2Cc2ccco2)c1 (stereo not given) -9.32%, CCC(c1c(C)n(C)n(-c2ccccc2)c1=O)c1c(C)n(C)n(-c2ccccc2)c1=O 10.1%, Cn1c(=O)n(Cc2ccccc2)c(=O)c2c1nc(NCC1CCCO1)n2Cc1ccccc1 (stereo not given) -15.3%, COC(=O)C(NC(C)=O)(Nc1ccc(Br)cn1)C(F)(F)F (stereo not given) -10.2%, CCCc1cc(-n2ccnc2C)n2c(nc3ccccc32)c1C#N -3.66%, N#Cc1cc(Oc2cccc3cccnc23)c(-n2nnc3ccccc32)cc1C#N 11.7%, CC(C)OC(=O)CCNc1n[nH]c(=O)[nH]c1=O 0.163%, COc1ccccc1N1CCN(C(=O)c2c(C)cc(=O)oc2C)CC1 6.24%, Cc1cc(COc2ccccc2OCCN2CCN(C)CC2)no1 -0.578%, Cn1c2c(c(=O)n(C)c1=O)C(NC(=O)C(C)(C)C)(C(F)(F)F)C(=O)N2 (stereo not given) 6.52%, O=C(Nc1ccccn1)c1ccc(=O)[nH]n1 1.32%, CN1CC2(C)CN(C(c3ccccc3)c3ccccc3)CC(C)(C1)C2O (stereo not given) 2.94%, CCCCN(C(=O)CCC(=O)O)C1CC(=O)N(c2ccc(OCCC)cc2)C1=O (stereo not given) 5.12%, CN(C)CCOC(=O)Cc1ccc(Cl)cc1 -4.76%, C=CCNc1nnc(SC2CC(=O)N(c3ccc(OC)cc3)C2=O)s1 (stereo not given) -1.82%, CCN(CC)CCN1C(=O)C(=O)/C(=C(/O)c2c(C)[nH]c(C(=O)OC)c2C)C1c1ccccc1 (stereo not given) -3.34%, C/C(=N\O)c1ccc2[nH]ccc2c1 13.9%, Cc1nc2sc3c(NCc4ccco4)ncnc3c2c2c1COC(C)(C)C2 -18.1%, Cn1c(=O)c2c(nc(Br)n2Cc2ccc3ccccc3c2)n(C)c1=O -5.3%, CCC(=O)Nc1ccc(-c2nnc(-c3ccccc3)o2)cc1 -0.000551%, CN=C(c1ccco1)n1c(=S)nc(-c2ccco2)n(C)c1=S 15.6%, Cn1c(=O)c2c(nc(NCc3ccco3)n2CCc2ccccc2)n(C)c1=O -5.04%, COc1ccc(-c2cc(-c3ccccc3)n3ncnc3n2)cc1 1.12%, CCOc1ccc(C2C(C(=O)c3ccc(C)o3)=C(O)C(=O)N2CCN2CCOCC2)cc1OC (stereo not given) 0.944%, CC(=O)C1=C(O)C(=O)N(c2cccc(C(=O)O)c2)C1c1ccccc1F (stereo not given) 10.6%, C/C(=N\O)C(=O)NCCCNCCCN(C)C 14.2%, Cc1c(N2C(=O)SC(CC(=O)O)C2=O)c(=O)n(-c2ccccc2)n1C (stereo not given) 6.13%, O=C(Nc1nnc(SCc2ccccc2F)s1)c1ccco1 -4.78%, C=CCc1cccc(/C=N/n2cnnc2)c1O 7.8%, Cc1cc(C)n(C(=O)CN2C(=O)CCC2=O)n1 3.71%

From PubChem BioAssay (NCATS)
